# Reference: publication PMC5489143, “One ligand, two regulators and three binding sites: How KDPG controls primary carbon metabolism in Pseudomonas”
# How the values were obtained:
# Settings in all cases: protein: recombinant; tags: C-terminal His (pET42b), not removed; chain copies: 2; label: captured on SA chip through 20-nt ReDCaT single-stranded 3' overhang of strand 2; dsDNA, one strand shown
# RccR-His [1] = biological target: T1, RccR-His (Pseudomonas fluorescens SBW25, UniProt A0ACD4XSS6 1-288); assay: SPR (ReDCaT); SPR ReDCaT, 10 mM HEPES pH 7.4, 300 mM NaCl, 3 mM EDTA, 0.05% Tween-20, 25 C; high values mean tight binding
# RccR-His [2] = biological target: T1, RccR-His; assay: SPR (ReDCaT); KDPG 0 uM; SPR ReDCaT, 10 mM HEPES pH 7.4, 300 mM NaCl, 3 mM EDTA, 0.05% Tween-20, 25 C; high values mean tight binding
# RccR-His [3] = biological target: T1, RccR-His; assay: SPR (ReDCaT); KDPG 1 uM; SPR ReDCaT, 10 mM HEPES pH 7.4, 300 mM NaCl, 3 mM EDTA, 0.05% Tween-20, 25 C; high values mean tight binding
# RccR-His [4] = biological target: T1, RccR-His; assay: SPR (ReDCaT); KDPG 10 uM; SPR ReDCaT, 10 mM HEPES pH 7.4, 300 mM NaCl, 3 mM EDTA, 0.05% Tween-20, 25 C; high values mean tight binding
# RccR-His [5] = biological target: T1, RccR-His; assay: SPR (ReDCaT); KDPG 100 uM; SPR ReDCaT, 10 mM HEPES pH 7.4, 300 mM NaCl, 3 mM EDTA, 0.05% Tween-20, 25 C; high values mean tight binding
sequence,measurement,setting,value
CTTGTAGTTAATTTTTCGTCACCCGTCATA,binding signal,RccR-His [1],8.34 %Rmax
ATGTAGGGTCCGCCGAAGACCACTACCT,binding signal,RccR-His [1],3.18 %Rmax
CTTGTGTAGTTTTACTACTCGTATATACAT,binding signal,RccR-His [1],126 %Rmax
same,binding signal,RccR-His [2],121 %Rmax
same,binding signal,RccR-His [3],116 %Rmax
same,binding signal,RccR-His [4],86.8 %Rmax
same,binding signal,RccR-His [5],29.9 %Rmax
CATGTAGTATGCCCAACCGTGCACTACATA,binding signal,RccR-His [1],55.1 %Rmax
TATGTAGTGAGCAAAAATAATCACTACATA,binding signal,RccR-His [1],59.1 %Rmax
AATGTAGCCCCTTTTTTCAGCCCCTACATG,binding signal,RccR-His [1],6.22 %Rmax
CTTGTAGTATAACTACAAGCTTGCTACATC,binding signal,RccR-His [1],158 %Rmax
same,binding signal,RccR-His [2],161 %Rmax
same,binding signal,RccR-His [3],152 %Rmax
same,binding signal,RccR-His [4],125 %Rmax
same,binding signal,RccR-His [5],105 %Rmax
GATGTAGTGCTTGAAAAAAAGCACTACAAA,binding signal,RccR-His [1],82.8 %Rmax
same,binding signal,RccR-His [2],67.2 %Rmax
same,binding signal,RccR-His [3],104 %Rmax
same,binding signal,RccR-His [4],119 %Rmax
same,binding signal,RccR-His [5],121 %Rmax
CGGTAGTAGTGCGCAACTTTCTACTACAAA,binding signal,RccR-His [1],35.9 %Rmax
